Measured values: PubChem BioAssay (NCI)
This is part of a sample that, as a whole, favours compounds with a hit. Of some 83,000 tested, about 20% had one in any assay.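 Activity criterion: percent growth below 10, measured after cells in 96-well plates were exposed to a single compound concentration for 48 hours.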 Unmarked numbers belong to inactive results. The source made the active and inactive calls.

What follows are molecules tested on MDA-MB-468 breast (assay: NCI-60 one-dose screen, 48 h (100 = growth as untreated, 0 = no growth, -100 = all killed)). Conditions: 10 µM unless noted.
COc1ccc2c(c1)C(c1cc(OC)c3c(c1)OCO3)C1=C(COC1=O)N2 (stereo not given) was tested, and the growth was -14.4% (active).
With O=[N+]([O-])c1cccc(C(c2ccccc2)c2ccccc2)c1 the growth was 93.9%.
N#Cc1c(-c2ccccc2)nc2c(c(-c3ccccc3)nn2-c2ccccc2)c1-c1ccc(O)cc1 was tested, and the growth was 38.3%.
Cc1cc(=O)n(C(=S)Nc2ccc(Cl)cc2)c2cc(O)ccc12 gave a growth of 98.7%.
With C=C(C=O)[C@@H]1CC[C@]2(C)[C@H](CC=C3[C@H]4[C@@H](C)[C@H](C)CC[C@]4(C(=O)OC)CC[C@]32C)[C@@]1(C)CCC#N the growth was -18.1% (active).
Work on COC(=O)c1ccc(=O)oc1 yielded a growth of 105%.
COC(=O)N/N=C/c1c[n+]([O-])c2ccccc2[n+]1[O-] was tested, and the growth was 110%.
For CCCCCCCCCCCCNC(=S)N/N=C/c1ccc(Cl)c(Cl)c1, the growth was 104%.
O=C(O)c1occ(Cl)c1Cl gave a growth of 107%.
With COC1=CC(=O)c2nc(Cl)ccc2C1=O the growth was -51% (active).
O=C(C[n+]1ccccc1Cl)c1ccc2c(c1)CCCC2 gave a growth of 45.1%.
Cc1cc(C)c([I+]c2c(C)cc(C)cc2C)c(C)c1 was tested, and the growth was -41.9% (active).
With Cc1cc(NC(=O)c2ccc(C)c(Nc3nccc(-c4cccnc4)n3)c2)cc(-n2cnc(C)c2)c1 the growth was -18.1% (active).
Molecule Cc1nc2cc(Nc3nc(NCCO)nc(Nc4ccc(F)cc4)n3)ccc2n1Cc1ccccc1 has a growth of 99.2%.
O=c1c2cc(F)cc(Cl)c2sc2c(Cl)nc3ccccc3c12 was tested, and the growth was 99%.
Molecule CCCCOc1nc2ccc(Cl)cc2cc1/C=C/C(=O)/C=C/c1ccc(Cl)cc1 has a growth of 79.5%.
For COc1ccc(Nc2ncc(I)c(NCCCNC(=O)C3CCC3)n2)cc1, the growth was -14.9% (active).
Molecule COc1ccc(-c2nc(SC(C)C)nc(NNC(N)=O)c2C#N)cc1 has a growth of 80.5%.
In the case of O=C(N/N=C/c1cc(Cl)ccc1O)c1ccccc1Nc1ccnc(C(F)(F)F)c1, the growth was 12.8%.
With CCCC1OC(c2ccco2)OCC1CC (stereo not given) the growth was 118%.
In the case of CCNCCNc1cc(-c2ccc(C(F)(F)F)cc2)c(C#N)c2nc3cc(Cl)c(Cl)cc3n12, the growth was -82% (active).
CCN(CC)c1ccc2cc(C(=O)NCCOCCOCCOCCn3cc(CCC(=O)Nc4ccc(C(=O)c5ccc(NC(=O)OC(C)(C)C)cc5)cc4)nn3)c(=O)oc2c1 gave a growth of 51.3%.
With COc1cc(C(=O)N/N=C/c2ccc(N(C)C)cc2)cc(OC)c1OC the growth was -12.5% (active).
COc1ccccc1NC(=O)N/C(N)=N/c1nc2ccccc2s1 showed a growth of 14.2%.
Work on Clc1ccc2c(NCCCN3CCOCC3)c3oc4ccc(Cl)cc4c3nc2c1 yielded a growth of 44.2%.
N#Cc1c(N)nc2c(c(-c3ccc(Cl)cc3)nn2-c2ccccc2)c1C#N was tested, and the growth was 90.1% [100 µM].
With Cc1ccc(Sc2nnc(/N=C3\C(=O)Nc4ccccc43)s2)cc1 the growth was 102%.
Molecule COc1ccc(C2CC(c3ccc(OC)cc3O)=NN2c2ccc(S(N)(=O)=O)cc2)cc1 (stereo not given) has a growth of 56%.
COC1OC(C(COC(C)=O)OC(C)=O)C(OC(C)=O)C(OC(C)=O)C1OC(C)=O (stereo not given) showed a growth of 109%.
With CC(C)(CCCN=C(N)Nc1ccc(Cl)cc1)c1ccc(F)cc1 the growth was 16.1%.
CN(C)CCOc1ccccc1NC1=C(Cl)C(=O)C(Nc2ccccc2OCCN(C)C)=C(Cl)C1=O was tested, and the growth was -53.6% (active).
For CCC(C)N(CCNc1cc(OC)cc2cccnc12)CC(C)C (stereo not given), the growth was -52.5% (active).
COc1ccc(S(=O)(=O)NCCCNc2cc(-c3c(-c4cccc(OC)c4)nc4sccn34)ccn2)cc1 gave a growth of 11.3%.
For COCCn1cc(-c2nc(-c3c[nH]c4ncccc34)cs2)c2ccccc21, the growth was -7.09% (active).
In the case of COC(=O)c1ccc2[nH]c(O)c(C(=Nc3ccc(N(C)C(=O)CN4CCN(C)CC4)cc3)c3ccc(C)cc3)c2c1, the growth was -50.1% (active).
Work on CC1CC(O)CC(C)(C)C1 (stereo not given) yielded a growth of 108%.
Cc1ccc(Nc2ccc(Nc3ccc(C)cc3)c3c2C(=O)c2cccc(O)c2C3=O)cc1 showed a growth of 83.3%.
With O=C1N(Cc2ccccc2Cl)c2ccccc2C12NN=C(c1ccccc1)S2 (stereo not given) the growth was 57.2%.
For COc1cc2c(c(OC)c1OC)C(=O)CC(c1cccc(NC(=O)c3ccc(C#N)cc3)c1)O2 (stereo not given), the growth was 48.8%.
Molecule O=C1CSC(c2ccc(O)cc2)N1c1nnc(Cn2cnnc2)o1 (stereo not given) has a growth of 48%.
